Source: ChEMBL document CHEMBL4513216, “Probing the Open Global Health Chemical Diversity Library for Multistage-Active Starting Points for Next-Generation Antimalarials” (ACS Infect Dis, 2020)
The campaign covered roughly 69,000 compounds. About 8,600 (12%) showed an effect of 50% or more. This excerpt belongs to a sample that is enriched for strong results.

These molecules were tested on Plasmodium berghei (assay: Screen against P. berghei liver stage (PbLuc), transformed with Luciferase, at 10uM). Conditions: tested at 10 uM.
Type: functional, HepG2

Compound	INHIBITION [%]
CC(C)n1cc(-c2c(C#N)c(N)nc3c2COCC3)cn1	34.5
CCN(C(=O)Nc1cccnc1OC)C1CC1	53.5
CNC(=O)CN(C)C(=O)Cc1csc(C(C)C)n1	12.3
Fc1ccccc1Oc1nccnc1C1CCN(C2CCOCC2)CC1	25.8
CCc1nsc(N2CCCN(CC(=O)N(C)C3CC3)CC2)n1	39.3
CCN(C)c1ncnc2c1CCN(C(=O)c1cccn1C)CC2	52
CCN(Cc1c(F)cccc1F)Cn1nc(C)c2c(C)onc2c1=O	12.7
CC(CN1CCCC1=O)NC(=O)c1cc(Cl)c2c(c1)OCO2 (stereo not given)	38.5
CCc1nc2n(n1)CC(NCc1cnc(N(CC)CC)s1)CC2 (stereo not given)	30.5
CCNC(=O)C1(Cc2cc(-c3ccccc3)no2)CCCN(C(C)=O)C1 (stereo not given)	42.5
Cc1cn2c(=O)c(-c3ccnc(N4CCC[C@@H]4CO)n3)cnc2s1	4.08
COCc1cc(N(C)CCc2c(C)n[nH]c2C)ncn1	26.7
COc1ccc(C(C)N2CCC(OC)CC2)cc1Cl (stereo not given)	42.4
CC(=O)c1c(F)cccc1N1CCC(Cc2cccnc2)CC1	83.4
CC(=O)N1CCCCC[C@@H]2[C@@H]1[C@H](c1cccc(F)c1)CN2C(=O)C1CC1	35.85
COc1cccc(OC2CN(C(=O)CCn3cnnn3)C2)c1	55.9
O=C(CCN1CCCC1c1cccc(F)c1)N1CCc2sccc2C1 (stereo not given)	9.54
Cc1ncsc1CN1C[C@@H](OCC(=O)N(C)C)[C@H]2OCCC[C@H]21	-31.3
Cc1ccccc1S(=O)(=O)N[C@@H]1CC[C@@H](N2CCNC(=O)C2)[C@@H]1O	6.65
CS(=O)(=O)N1CCn2c(C(=O)N3CCOCC3)cnc2C1	52.6
Cc1nc(C)c(C(=O)N2CCc3ccc(F)cc3C2C)o1 (stereo not given)	-11.6
Cc1ccc(NC2CCN(C(=O)c3cccnc3O)CC2)nn1	16.8
CC1(C(=O)NCc2cccc(C(F)(F)F)c2)CCOCC1	15.9
Cc1cc2ccccc2n1CCC(=O)NCc1ncc[nH]1	20.5
CCS(=O)(=O)N1CCCn2nnc(CNC(C)=O)c2C1	52.1
O=C(Cc1ccccn1)N1CCN(C(=O)CC2CCCC2)CC1	3.73
CNC(=O)C1CCCCN1C(=O)Cc1csc(-c2ccc(C)o2)n1 (stereo not given)	-7.72
CS(=O)(=O)NCCCN1CCCC1c1ccsc1 (stereo not given)	-5.25

Compound	INHIBITION [%]
CCOc1nc2cnccc2n(CC(=O)NCCc2ccccc2)c1=O	33.9
CC(C)(C)c1n[nH]c(C2CN(C(=O)c3cc(C4CC4)[nH]n3)CCO2)n1 (stereo not given)	-21.2
Cc1nc(NCC2CC2)nc2c1COCC21CCN(C(=O)NC(C)C)C1 (stereo not given)	29.9
COc1ccc(CN2CCCn3nnc(COCC4CC4)c3C2)cc1	16.8
Cc1cc(F)c(S(=O)(=O)NCC(C)(C)N)cc1F	37.6
Cc1csc(CNc2cnc3c(c2)c(C)nn3C)n1	16
CNC(=O)[C@@H](c1ccccc1OC)N1CCC[C@H]1C(=O)NC(C)(C)C	-22.4
c1cc(CN2CCC(n3cc(CN4CCCC4)nn3)CC2)cs1	42.1
CCN1CCN(c2ncnc3c2CCN(C(=O)C2CC2)C3)CC1	61.1
CCc1nc(C2CCCN2CC(=O)NCCOc2ccccc2)no1 (stereo not given)	-2.95
Nc1nccnc1C(=O)NCCCNc1ccc(C(F)(F)F)cn1	25.55
O=C(Cc1ccc(O)c(Cl)c1)N1CCCCC1CCn1cccn1 (stereo not given)	60.1
Cc1cnn(CCNCC(O)COc2cc(Cl)ccc2Cl)c1 (stereo not given)	50.3
CC(O)CN1CCC(CN(C)CC(=O)NC2CCOCC2)CC1 (stereo not given)	-8.31
COc1cccc(Cc2nnc(SCCS(C)(=O)=O)o2)c1	49.1
O=C(NCCOCC(F)(F)F)c1ccc(-c2ccccc2)[nH]c1=O	14.4
COCCN1CCC(CNc2nccc(-c3cnn(C)c3)n2)CC1	13.3
CCc1c(C(=O)N2CCN(C)[C@@H]3CS(=O)(=O)C[C@@H]32)[nH]c2ccccc12	60.1
Cn1cc2ncn(CCC3CCN(Cc4ccccc4)C3)c(=O)c2n1 (stereo not given)	42.1
Cc1ccc(N2CC[C@H]3OCC[C@@]3(C(=O)N(C)C)C2)nn1	24.3
Cc1cncc(C(=O)N2CCC3(CCCN(c4nncs4)C3)C2)c1 (stereo not given)	41.2
CCOCC1CN(C(=O)c2ccncn2)Cc2cnn(C)c21 (stereo not given)	1.48
CC(NC(=O)NCCn1ccnc1)c1ccc2c(c1)OCCCO2 (stereo not given)	-9.37
Cc1nc2cc(=O)[nH]n2c(C)c1CC(=O)NCCCc1ccccc1	-4.3
Cc1nc(CN2CCC(c3cc(N4CCCC4)ncn3)CC2)cs1	-37.9
COc1ccc(-c2noc(CN3CC(n4cccn4)C3)n2)c(OC)c1	-18
N#Cc1ccc(S(=O)(=O)NC(=O)C2CC2)c(C(F)(F)F)c1	54.9
